IMPase Li cell = membrane-permeable IMPase blocker, potentiated with lithium. 0.35% of 210,000 active. AID 1457. Potency, µM (series often up to 59.4 µM), hits mostly inhibitors. CHO-M1 cells, IP1 TR-FRET (IP-One), carbachol + lithium; active = well fitted inhibition curve with a large enough effect; inconclusive = small, poorly fitted or top-dose-only effect; inactive = no such curve, though single readings can be large or run the other way;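 note: IP1 builds up when IMPase is blocked and the TR-FRET signal falls; nearly all actives have a fitted effect of over 50% in size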
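Test compounds were applied to CHO-M1 cells previously cultured for 16–30 h at 2000 per well. A small lithium amount accompanied them; after 30 min at 37C, IP1 was quantified by TR-FRET.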
PNC inhibitor = inhibitors of perinucleolar compartment assembly; 3.1% of 140,000 active; AID 2417; activity change (PNC), negative = inhibition, % at 10 µM; PC3M PTB-GFP, PNC prevalence imaging, 16 h; hits give low values;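 active = readout at or below -70, meaning at least 70% loss of cells showing the perinucleolar compartment, a nuclear body marking cancer cells; inconclusive = readout between -30 and a set limit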
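Compounds are pinned in duplicate onto adhered PC3M cells stably expressing GFP-tagged PTB and incubated 16 h at 37 C. Cells are then fixed, nuclei stained with Hoechst, and PNC-positive cells counted.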
HPGD inh = inhibitors of human 15-hydroxyprostaglandin dehydrogenase (HPGD) | purified HPGD, NADH fluorescence kinetic, PGE2 substrate | 4.3% of 150,000 active | P15428 | Potency, µM, actives largely listed as inhibitors
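20 nM HPGD preincubated 15 min at room temperature with compound in 50 mM Tris-HCl pH 8, 0.01% Tween 20. Started with 1 mM NAD+ and 30 uM prostaglandin E2; NADH fluorescence (360/450 nm) read 5 times over 30-s intervals, last minus first.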
IMPase cell inh = membrane-permeable compound that blocks inositol monophosphatase | P97697 | CHO-M1 cells, IP1 accumulation, HTRF TR-FRET ratio | inhibition (IP1 accumulation), % at 46.1 µM | 120,000 tested, under 10 active; active = well fitted curve in the direction sought with a large enough effect in the signal ratio, not every such curve was filed as active; inconclusive = small, poorly fitted or top-dose-only effect, or a change in a side signal; inactive = no such curve, though single readings can be large or run the other way; the % refers to the signal ratio;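 note: cells stimulated with carbachol in lithium chloride buffer; higher means more IMPase inhibition seen as more IP1 and lower FRET ratio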
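In this qHTS, compounds (final up to 46 uM) act on CHO-M1 cells that are then activated through the M1 receptor with carbachol, in pH 7.4 buffer containing 50 mM LiCl, for 30 min. IP1 accumulation is quantified by the IP-One immunoassay.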
ALDH1A1 inh = ALDH1A1 (human) enzyme inhibition | Potency, µM (highest dose often 75.3 µM), usual class: inhibitors | P00352 | Purified ALDH1A1, NADH fluorescence, propionaldehyde substrate | AID 1030 | 7.3% of 220,000 active
Target sequence (P00352 whole entry, looked up): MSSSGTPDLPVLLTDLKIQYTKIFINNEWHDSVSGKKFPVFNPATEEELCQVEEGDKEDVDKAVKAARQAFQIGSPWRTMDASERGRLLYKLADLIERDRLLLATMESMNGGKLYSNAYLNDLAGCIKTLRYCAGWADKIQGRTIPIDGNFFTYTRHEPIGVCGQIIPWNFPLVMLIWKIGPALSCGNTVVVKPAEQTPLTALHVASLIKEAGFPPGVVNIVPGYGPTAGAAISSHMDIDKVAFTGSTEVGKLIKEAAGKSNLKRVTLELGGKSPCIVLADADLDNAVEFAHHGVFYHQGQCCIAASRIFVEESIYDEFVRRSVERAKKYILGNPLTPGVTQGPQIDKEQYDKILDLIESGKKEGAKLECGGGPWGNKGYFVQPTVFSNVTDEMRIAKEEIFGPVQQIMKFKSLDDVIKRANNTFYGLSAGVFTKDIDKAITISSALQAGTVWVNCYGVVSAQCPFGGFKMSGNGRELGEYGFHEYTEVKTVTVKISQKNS
Numbers stand for hits; - = inactive; ? = inconclusive; . = no result given; [ ] = dose if it differs, or a comment. Hits are enriched below; roughly 11% of the tested compounds scored in any of these assays. Unless noted, calls come from the whole dose curve; as a rule, active = well fitted inhibition curve with a large enough effect (not every such curve was filed as active); inconclusive = small, poorly fitted or top-dose-only effect, or another doubt; inactive = no such curve, though single readings can be large or run the other way.

SMILES	IMPase Li cell	PNC inhibitor	HPGD inh	IMPase cell inh	ALDH1A1 inh
COCCCn1c(SCC(=O)n2c(C)c(C)c3ccccc32)nnc1-c1ccoc1C	-	?	-	-	25µM
CC(C)Oc1ccc(CNC(=O)Cn2c(=O)oc3ccccc32)cc1	-	-	20µM	-	-
COc1ccc(-c2[nH]c(-c3ccc(F)cc3)nc2SCC(=O)Nc2ccc(OC)c(OC)c2)cc1	.	.	.	-	.
Cc1onc(-c2c(F)cccc2Cl)c1C(=O)NCCc1ccc(S(N)(=O)=O)cc1	-	-95	-	-	-
O=C1S/C(=C\c2ccc(N3CCOCC3)o2)C(=O)N1c1ccccc1	-	.	.	.	0.891µM
CSc1ccc(C(=O)C2CCCN(C(=O)c3ccsc3)C2)cc1 (configuration not stated)	-	.	.	.	5µM
Cc1ccn2c(C=O)c(-c3ccc(F)cc3)c(C=O)c2c1	?	.	.	.	13µM
Cn1cccc1/C=C1\CCC/C(=C\c2cccn2C)C1=O	-	-	-	-	7.9µM
CC(=O)OCC(=O)NCC(=O)c1c[nH]c2ccccc12	-	-100.1	15.8µM	.	-
CCCC1CC(C(=O)N[C@H](C(C)O)C2OC(SC)[C@@H](O)C(O)C2O)N(C)C1 (some centres not stated)	-	.	-	.	-
CC(C)N(CC#CCC(O)(c1ccccc1)C1CCCC1)CCO (configuration not stated)	-	.	.	.	28µM
COc1ccc2[nH]c(C)c(CCN3C(=O)C4C5C=CC(C5)C4C3=O)c2c1 (configuration not stated)	-	-	-	-	13µM
Cc1ccc(C(C)C)c2c1C(c1ccc3c(c1)OCO3)CC(=O)O2 (configuration not stated)	-	.	-	.	-
CC(C)COc1nc2ccccc2c(=O)n1OCC(=O)O	-	?	-	-	-
O=C(c1ccc(Br)s1)N1CCCC1	-	?	14.1µM	-	-
O=C1S/C(=C\c2ccc(N3CCOCC3)o2)C(=O)N1Cc1c(F)cccc1Cl	-	-	?	-	0.126µM
Cc1cc(Cl)ccc1N(CC(=O)NCCSCc1ccco1)S(C)(=O)=O	-	.	.	.	13µM
Cc1ccc(CN2CCN(/N=C/c3ccc(C)s3)CC2)cc1	-	-	-	.	-
CCCCCn1c(CCC(=O)Oc2ccccc2OC)nc2c1c(=O)[nH]c(=O)n2CCCC	-	-	-	-	-
COC(=O)CSc1nc(C)c(C)c(C)c1C(N)=O	-	.	.	.	-
O=C(c1sc2cc([N+](=O)[O-])ccc2c1Cl)N1CCOCC1	-	-	16µM	.	-
COCCNC(C)C(=O)C12CC3CC(CC(C3)C1)C2 (configuration not stated)	-	?	-	-	-
c1ccc(Cc2nn3c(Cn4nnc5ccccc54)nnc3s2)cc1	-	-	20µM	-	25µM
O=[N+]([O-])c1ccccc1NCCNS(=O)(=O)c1ccc(Cl)cc1	-	-	-	.	?
CCN1CCN(CCCNC(=O)c2csc3c2CCCCC3)CC1	-	-	-	-	-
SMILES	IMPase Li cell	PNC inhibitor	HPGD inh	IMPase cell inh	ALDH1A1 inh
C=CCn1c(N)c(C(=O)Nc2ccccc2OC)sc1=S	.	?	.	-	22µM
CC(C)[C@H](Nc1ccc(S(=O)(=O)N2CCOCC2)cc1[N+](=O)[O-])C(=O)OCC(=O)N(C(C)C)C(C)C	-	-	-	.	?
COc1cc(C)cc(OC)c1/C=C\C(=O)O	-	.	-	.	-[13.5 µM]
Cc1cc2nc3c(=O)[nH]c(=O)nc-3n(CC(O)C(O)C(O)COP(=O)(O)O)c2cc1C (configuration not stated)	-	.	-	.	-
COc1ccc(NC(=O)CNC(=O)c2cccs2)cc1Cl	-	.	.	.	-
CC1CN(C(=S)c2cccc([N+](=O)[O-])c2)CC(C)O1 (configuration not stated)	-	.	.	.	7.9µM
O=c1c[n+](CCCC[n+]2cc(=O)o[nH]2)[nH]o1	-	.	-	.	-[13.5 µM]
Cn1c(=O)[nH]c(=O)c2c1nc(N1CCCCCC1)n2CCCSc1nnnn1-c1ccccc1	-	-	-	.	2.5µM
